Test results taken from PubChem BioAssay.
Values without a mark were called inactive. The list shows a part of the results. Calls of active or inactive are those of the source. Cut-off read from the data, not from the text of the source, unless noted: active = activation above about 22%; inactive = the rest.

Tests used:
[1] = biological target: Peroxisome proliferator-activated receptor gamma (Homo sapiens) (UniProt P37231); experiment: agonists of PPARgamma SRC-2 coactivator recruitment, confirmation, biochemical, HTS (AID 1297); details: biochemical SRC-2 recruitment by PPARgamma; at 8 µM; hits give high values;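 note: 0% = vehicle alone and 100% = reference agonist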
[2] = biological target: Peroxisome proliferator-activated receptor gamma (Homo sapiens) (UniProt P37231); experiment: PPARgamma agonists recruiting SRC-1 coactivator, confirmation, biochemical (AID 1300; in the data active = activation above about 20%;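 note: 0% = vehicle wells and 100% = reference agonist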); details: PPARgamma–SRC-1 coactivator recruitment biochemical assay; at 8 µM; hits give high values
[3] = biological target: Peroxisome proliferator-activated receptor gamma (Homo sapiens) + Nuclear receptor coactivator 3 (Homo sapiens) (UniProt P37231+Q9Y6Q9); experiment: PPARgamma-driven SRC-3 coactivator recruitment agonists, confirmation, biochemical (AID 1301; in the data active = activation above about 24%;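 note: 0% = vehicle wells and 100% = reference agonist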); details: biochemical PPARgamma-SRC-3 coactivator recruitment, agonist mode; at 8 µM; hits give high values
[4] = biological target: Oxysterols receptor LXR-beta (Homo sapiens) (UniProt P55055); experiment: LXR agonists, Gal4 luciferase reporter, confirmation, counter-screen for hcDAF-12 agonist project, cell-based, luminescence, HEK293, H. contortus campaign (AID 743027;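 active = mean percent activation of the reporter above a cutoff set as the average over tested compounds plus their standard deviation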); details: HEK293 Gal4-LXR tk-luc reporter, 24 h, at 6.8 µM, hits give high values, normalized: DMSO 0%, positive control 100%
[5] = tested on: Nuclear hormone receptor DAF-12 (Haemonchus contortus); experiment: H. contortus DAF-12 receptor agonists, confirmation, cell-based, luminescence, HEK293, lit1-tk-luc, triplicate (AID 743032;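 active = mean activation across triplicate tests above the threshold derived from the earlier primary screen, cut at about 5.5% in these data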;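 note: 0% = DMSO only wells and 100% = 3 µM Δ7-dafachronic acid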); details: HEK293 hcDAF-12 lit1-tk-luc reporter, at 6.8 µM, hits give high values, % of Δ7-dafachronic acid response
[6] = biological target: Sphingosine 1-phosphate receptor 4 (Homo sapiens) (UniProt O95977); experiment: S1P4 receptor antagonists, human, confirmation, cell-based (AID 1524; in the data active = inhibition above about 30%); details: S1P4-expressing cell line, antagonist mode, reporter read-out; at 4.98 µM; hits give high values
[7] = biological target: Sphingosine 1-phosphate receptor 1 (Homo sapiens) (UniProt P21453); experiment: S1P1 receptor antagonists, human, counter-screen for S1P4 antagonist project, cell-based (AID 1564; in the data active = inhibition above about 40%;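 note: receptor stimulated with S1P near its EC80; 0% = agonist stimulated wells and 100% = vehicle only wells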); details: cell-based S1P1 antagonist counterscreen, at 4.98 µM, hits give high values
[8] = biological target: Receptor-interacting serine/threonine-protein kinase 2 (Homo sapiens) (UniProt O43353); experiment: NOD2-RIPK2 binding disruptors, retest, confirmation, fluorescence, CHO cells, BLA complementation, triplicate (AID 624370;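 active = mean inhibition across replicates above a set limit taken from the earlier primary screen, cut at about 21% in these data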;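 note: 0% = DMSO-only wells and the high end = clavulanate BLA-blocked wells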); details: CCF4 FRET, at 4.98 µM, hits give high values
[9] = beta-lactamase reporter inhibitors in CHO cells, confirmation, artefact control for NOD2-RIPK2 interaction inhibitor project, cell-based, CHO-K1 CMV-bla, CCF4 FRET, fluorescence (AID 624371;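 active = mean inhibition above the low-control mean inhibition plus three low-control SD, cut at about 11% in these data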;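 note: 0% = DMSO only wells and 100% = clavulanate high control wells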); details: CCF4 FRET ratio, counterscreen, at 4.98 µM, hits give high values
[10] = KLF5 expression inhibitors, confirmation, DLD-1 cells, luminescence (AID 1834;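 active = inhibition above a set limit taken from the earlier primary screen, cut at about 63% in these data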;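 note: 0% = DMSO wells and 100% = LY294002 at 200 µM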); details: DLD-1 KLF5 promoter firefly luciferase reporter, at 4 µM, hits give high values
[11] = cytotoxicity in rat IEC-6 cells, cytotoxicity control for KLF5 inhibitor project, cell-based, luminescence, triplicate (AID 1905; in the data active = inhibition above about 23%;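 note: cells exposed to compounds for 48 hours before viability read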); details: IEC-6 rat intestinal cells, viability luminescence; at 4 µM; hits give high values
[12] = growth loss of phage-infected E. coli expressing H. pylori AddAB, confirmation, AddAB inhibitor project, absorbance, E. coli V3065, T4 phage, triplicate (AID 488942;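 active = mean inhibition above a set limit taken from the earlier primary screen, cut at about 13% in these data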;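 note: higher means less bacterial growth since AddAB block lets phage replicate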); details: OD, at 11.9 µM, hits give high values, T4 phage with gene 2 nonsense mutations
[13] = growth loss of RecBCD+ E. coli with mutant T4 phage, counter-screen for AddAB inhibitor project, absorbance, V66 E. coli (AID 488955;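 active = mean inhibition above the mean of solvent-only control wells plus 3 SD, cut at about 4% in these data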;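 note: optical density read after an 18 h incubation at 37 °C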); details: OD growth, at 11.9 µM, hits give high values
[14] = bacterial viability inhibition counter-screen, confirmation, counter-screen for AddAB inhibitor project, absorbance (AID 488956; in the data active = inhibition above about 25%); details: absorbance (AddAB counterscreen), at 11.9 µM, hits give high values
[15] = StAR promoter reporter inhibitors, counter-screen for LRH-1 inverse agonist project, cell-based, luminescence, high throughput (AID 651611; in the data active = inhibition above about 28%); details: StAR promoter luciferase reporter counterscreen, at 3.6 µM, hits give high values
[16] = biological target: Nuclear receptor subfamily 5 group A member 2 (Homo sapiens) (UniProt O00482); experiment: LRH-1 (NR5A2) inverse agonists, retest, confirmation, cell-based, luminescence (AID 651613; in the data active = inhibition above about 42%;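 note: HEK293T cells co-transfected with LRH-1 and StAR promoter luciferase reporter; 0% = vehicle wells and 100% = parental cells lacking receptor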); details: cell-based LRH-1 luciferase reporter, inverse agonism; at 3.6 µM; hits give high values
[17] = biological target: Steroidogenic factor 1 (Homo sapiens) (UniProt Q13285); experiment: SF1 (NR5A1) inverse agonists, counter-screen for LRH-1 inverse agonist project, cell-based, luminescence, high throughput (AID 651614; in the data active = inhibition above about 44%;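 note: cells cotransfected with StAR promoter reporter and SF1 expression vector; 0% = vehicle on cells with receptor and 100% = vehicle on cells lacking receptor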); details: cell-based SF1 luciferase reporter, at 3.6 µM, hits give high values
[18] = VP16 transactivation reporter inhibitors, counter-screen for LRH-1 inverse agonist project, cell-based, luminescence, high throughput (AID 651615; in the data active = inhibition above about 33%); details: Gal4-VP16 luciferase reporter cells, at 3.6 µM, hits give high values
[19] = growth loss of phage-infected RecBCD+ E. coli, confirmation, RecBCD inhibitor project, absorbance, E. coli V66, T4 gene 2 phage (AID 651982;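 active = mean inhibition over triplicates exceeding the hit threshold derived in the original primary screen, cut at about 11% in these data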); details: E. coli V66 + T4 2- phage, growth OD; at 11.9 µM; hits give high values
[20] = E. coli viability inhibition, counter-screen for RecBCD inhibitor project, absorbance, high throughput (AID 651983; in the data active = inhibition above about 20%;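 note: E. coli strain V66 grown with compound alone and no phage infection; 0% = bacteria with DMSO vehicle only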); details: absorbance (OD) growth, at 11.9 µM, hits give high values
[21] = growth loss of phage-infected AddAB-carrying E. coli, confirmation, counter-screen for RecBCD inhibitor project, absorbance, E. coli V3065, T4 phage (AID 651984;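 active = mean inhibition above the solvent-only control wells' mean plus 3 SD, cut at about 22% in these data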;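 note: higher means less bacterial growth from phage killing when AddAB is blocked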); details: E. coli expressing H. pylori AddAB + T4 phage, OD growth; at 11.9 µM; hits give high values; gene 2 mutant T4, recBCD-deleted host
[22] = biological target: Neuropeptide Y receptor type 2 (Homo sapiens) (UniProt P49146); experiment: NPY-Y2 potentiators or agonists, confirmation, cell-based (AID 1539; in the data active = activation above about 33%); details: cell-based NPY-Y2 potentiator/agonist assay; at 3.6 µM; hits give high values
[23] = biological target: Neuropeptide Y receptor type 1 (Homo sapiens) (UniProt P25929); experiment: NPY-Y1 potentiators or agonists, counter-screen for NPY-Y2 potentiator project, cell-based, fluorescence (AID 1651; in the data active = activation above about 45%;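 note: cells stimulated with submaximal NPY then isoproterenol with phosphodiesterase inhibitor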); details: Y1 HEK293-CNG cells, membrane potential fluorescence; at 3.6 µM; hits give high values
[24] = biological target: Neuropeptide Y receptor type 1 (Homo sapiens) (UniProt P25929); experiment: NPY-Y1 direct agonists, selectivity assay for NPY-Y2 potentiator project, cell-based, fluorescence (AID 1702;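 active = activation above the mean of DMSO-only control wells plus 3 SD, cut at about 18% in these data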;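 note: cells stimulated with 1 µM isoproterenol plus the PDE inhibitor Ro 20-1724; 0% = isoproterenol with DMSO and no NPY and 100% = 40 nM NPY; Y1 agonists lower the membrane potential dye signal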); details: HEK293 Y1-CNGC, membrane potential fluorescence, agonism; at 3.6 µM; hits give high values
[25] = CNGC cAMP sensor activity inhibitors, counter-screen for NPY-Y2 potentiator project, cell-based, HEK293-CNG parental, membrane potential fluorescence (AID 1703;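 active = inhibition above the control-well mean plus 3 SD of those wells, cut at about 22% in these data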;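 note: 0% = DMSO with isoproterenol and 100% = DMSO without isoproterenol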); details: isoproterenol cAMP, at 3.6 µM, hits give high values
[26] = biological target: Neuropeptide Y receptor type 2 (Homo sapiens) (UniProt P49146); experiment: NPY-Y2 direct agonists, counter-screen for NPY-Y2 potentiator project, cell-based, fluorescence (AID 1710;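 active = activation above the mean of solvent-only control wells plus 3 SD, cut at about 10% in these data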;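 note: cells stimulated by isoproterenol with no NPY added so direct agonism is tested; 0% = DMSO with isoproterenol alone and 100% = NPY at EC100 plus isoproterenol; agonism lowers probe fluorescence through less cAMP and CNG channel opening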); details: HEK293 Y2/CNGC cells, membrane potential fluorescence, agonist mode; at 3.6 µM; hits give high values

Sphingosine 1-phosphate receptor 4 (Homo sapiens), sequence (O95977 whole entry, looked up): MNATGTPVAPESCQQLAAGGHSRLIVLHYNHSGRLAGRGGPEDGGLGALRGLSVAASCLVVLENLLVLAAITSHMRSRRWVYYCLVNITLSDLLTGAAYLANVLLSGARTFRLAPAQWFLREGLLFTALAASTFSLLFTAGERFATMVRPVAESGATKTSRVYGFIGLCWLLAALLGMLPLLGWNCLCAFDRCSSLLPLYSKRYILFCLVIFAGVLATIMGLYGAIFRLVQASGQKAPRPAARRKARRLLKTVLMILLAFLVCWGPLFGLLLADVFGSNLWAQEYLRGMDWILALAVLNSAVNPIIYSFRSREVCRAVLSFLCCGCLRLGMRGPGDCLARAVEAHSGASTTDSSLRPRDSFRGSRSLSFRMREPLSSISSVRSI
Peroxisome proliferator-activated receptor gamma (Homo sapiens) + Nuclear receptor coactivator 3 (Homo sapiens), sequence (P37231 whole entry, looked up, the tested form may be a part): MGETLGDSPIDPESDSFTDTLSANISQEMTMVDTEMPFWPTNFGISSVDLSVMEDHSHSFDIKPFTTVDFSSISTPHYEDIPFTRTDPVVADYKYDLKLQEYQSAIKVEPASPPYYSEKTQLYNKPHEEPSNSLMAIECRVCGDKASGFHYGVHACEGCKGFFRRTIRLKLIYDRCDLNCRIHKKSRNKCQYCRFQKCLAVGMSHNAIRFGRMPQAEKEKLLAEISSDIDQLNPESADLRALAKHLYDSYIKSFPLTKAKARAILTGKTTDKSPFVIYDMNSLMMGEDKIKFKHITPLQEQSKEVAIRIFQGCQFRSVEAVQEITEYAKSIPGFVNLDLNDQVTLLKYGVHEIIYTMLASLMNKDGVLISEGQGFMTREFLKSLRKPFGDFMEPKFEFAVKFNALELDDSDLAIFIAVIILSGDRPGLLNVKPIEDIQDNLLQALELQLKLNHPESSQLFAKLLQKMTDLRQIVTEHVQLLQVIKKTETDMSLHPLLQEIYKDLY
Peroxisome proliferator-activated receptor gamma (Homo sapiens) + Nuclear receptor coactivator 3 (Homo sapiens), sequence (Q9Y6Q9 whole entry, looked up, the tested form may be a part): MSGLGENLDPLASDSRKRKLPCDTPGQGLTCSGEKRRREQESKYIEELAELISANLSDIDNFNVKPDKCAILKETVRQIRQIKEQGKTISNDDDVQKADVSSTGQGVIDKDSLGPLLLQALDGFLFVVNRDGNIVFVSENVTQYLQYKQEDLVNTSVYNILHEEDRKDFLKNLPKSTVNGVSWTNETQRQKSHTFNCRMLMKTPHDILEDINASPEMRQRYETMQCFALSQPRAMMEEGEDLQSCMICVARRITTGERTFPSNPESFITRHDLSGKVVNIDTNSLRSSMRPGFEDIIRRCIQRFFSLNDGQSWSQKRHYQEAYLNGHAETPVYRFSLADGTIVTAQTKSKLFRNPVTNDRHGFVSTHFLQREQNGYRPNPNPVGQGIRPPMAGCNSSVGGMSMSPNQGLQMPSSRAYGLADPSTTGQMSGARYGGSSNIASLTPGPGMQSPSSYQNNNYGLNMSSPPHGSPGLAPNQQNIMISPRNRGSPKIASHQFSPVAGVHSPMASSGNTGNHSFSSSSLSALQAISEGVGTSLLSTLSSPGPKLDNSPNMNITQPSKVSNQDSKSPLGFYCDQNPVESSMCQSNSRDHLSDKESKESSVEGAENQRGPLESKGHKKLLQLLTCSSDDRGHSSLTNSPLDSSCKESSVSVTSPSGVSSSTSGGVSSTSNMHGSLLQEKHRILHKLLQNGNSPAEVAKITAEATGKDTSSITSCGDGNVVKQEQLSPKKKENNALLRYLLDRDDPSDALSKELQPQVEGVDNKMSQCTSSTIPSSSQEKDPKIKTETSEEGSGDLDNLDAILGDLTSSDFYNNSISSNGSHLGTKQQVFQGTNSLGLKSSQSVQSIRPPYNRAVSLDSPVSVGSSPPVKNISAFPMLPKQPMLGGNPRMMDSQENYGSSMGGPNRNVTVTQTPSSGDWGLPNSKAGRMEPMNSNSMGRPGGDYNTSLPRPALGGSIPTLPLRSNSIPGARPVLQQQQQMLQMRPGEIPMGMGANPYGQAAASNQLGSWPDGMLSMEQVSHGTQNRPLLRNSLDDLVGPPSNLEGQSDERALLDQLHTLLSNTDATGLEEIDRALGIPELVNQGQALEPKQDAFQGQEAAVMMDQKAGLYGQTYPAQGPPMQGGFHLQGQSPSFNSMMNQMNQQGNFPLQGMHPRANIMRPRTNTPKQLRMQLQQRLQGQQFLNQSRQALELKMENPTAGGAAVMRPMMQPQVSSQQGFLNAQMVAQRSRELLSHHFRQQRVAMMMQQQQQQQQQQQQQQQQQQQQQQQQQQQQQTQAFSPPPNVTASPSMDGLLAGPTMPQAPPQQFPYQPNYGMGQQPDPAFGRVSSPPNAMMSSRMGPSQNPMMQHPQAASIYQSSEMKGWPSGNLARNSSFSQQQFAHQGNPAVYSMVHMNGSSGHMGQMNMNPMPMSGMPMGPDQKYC
Peroxisome proliferator-activated receptor gamma (Homo sapiens), sequence (P37231 whole entry, looked up): as the sequence (P37231 whole entry, looked up, the tested form may be a part) above
Sphingosine 1-phosphate receptor 1 (Homo sapiens), sequence (P21453 whole entry, looked up): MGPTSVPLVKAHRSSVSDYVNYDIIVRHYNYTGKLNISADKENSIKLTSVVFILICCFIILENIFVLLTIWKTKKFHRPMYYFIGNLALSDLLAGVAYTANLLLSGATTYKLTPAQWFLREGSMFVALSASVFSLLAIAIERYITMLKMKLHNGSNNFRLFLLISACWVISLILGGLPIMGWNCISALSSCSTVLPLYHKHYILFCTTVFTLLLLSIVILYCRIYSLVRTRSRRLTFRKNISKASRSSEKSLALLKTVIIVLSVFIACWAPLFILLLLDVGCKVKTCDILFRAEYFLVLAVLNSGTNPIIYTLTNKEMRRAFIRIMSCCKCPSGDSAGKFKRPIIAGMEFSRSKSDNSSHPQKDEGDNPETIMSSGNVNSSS
Neuropeptide Y receptor type 1 (Homo sapiens), sequence (P25929 whole entry, looked up): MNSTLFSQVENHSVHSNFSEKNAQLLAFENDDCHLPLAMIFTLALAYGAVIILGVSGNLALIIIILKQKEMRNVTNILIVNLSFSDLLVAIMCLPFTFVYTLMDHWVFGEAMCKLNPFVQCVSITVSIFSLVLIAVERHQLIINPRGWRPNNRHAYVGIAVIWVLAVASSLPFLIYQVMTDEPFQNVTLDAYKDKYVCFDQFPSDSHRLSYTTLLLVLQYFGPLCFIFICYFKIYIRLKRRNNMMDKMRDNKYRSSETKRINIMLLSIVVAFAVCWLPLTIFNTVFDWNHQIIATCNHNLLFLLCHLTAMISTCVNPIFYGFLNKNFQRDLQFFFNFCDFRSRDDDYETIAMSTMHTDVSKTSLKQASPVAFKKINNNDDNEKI
Neuropeptide Y receptor type 2 (Homo sapiens), sequence (P49146 whole entry, looked up): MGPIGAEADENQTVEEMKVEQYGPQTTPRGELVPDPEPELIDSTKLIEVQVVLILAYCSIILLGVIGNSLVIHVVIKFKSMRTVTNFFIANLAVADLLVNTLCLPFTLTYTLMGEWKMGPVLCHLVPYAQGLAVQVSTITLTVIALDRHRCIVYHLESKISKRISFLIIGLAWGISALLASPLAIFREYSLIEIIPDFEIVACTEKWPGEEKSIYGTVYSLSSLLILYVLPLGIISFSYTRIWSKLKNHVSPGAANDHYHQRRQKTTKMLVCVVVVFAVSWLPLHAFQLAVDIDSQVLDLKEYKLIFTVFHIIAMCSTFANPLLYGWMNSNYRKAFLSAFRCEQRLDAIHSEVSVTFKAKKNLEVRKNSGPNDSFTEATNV
Nuclear receptor subfamily 5 group A member 2 (Homo sapiens), sequence (O00482 whole entry, looked up): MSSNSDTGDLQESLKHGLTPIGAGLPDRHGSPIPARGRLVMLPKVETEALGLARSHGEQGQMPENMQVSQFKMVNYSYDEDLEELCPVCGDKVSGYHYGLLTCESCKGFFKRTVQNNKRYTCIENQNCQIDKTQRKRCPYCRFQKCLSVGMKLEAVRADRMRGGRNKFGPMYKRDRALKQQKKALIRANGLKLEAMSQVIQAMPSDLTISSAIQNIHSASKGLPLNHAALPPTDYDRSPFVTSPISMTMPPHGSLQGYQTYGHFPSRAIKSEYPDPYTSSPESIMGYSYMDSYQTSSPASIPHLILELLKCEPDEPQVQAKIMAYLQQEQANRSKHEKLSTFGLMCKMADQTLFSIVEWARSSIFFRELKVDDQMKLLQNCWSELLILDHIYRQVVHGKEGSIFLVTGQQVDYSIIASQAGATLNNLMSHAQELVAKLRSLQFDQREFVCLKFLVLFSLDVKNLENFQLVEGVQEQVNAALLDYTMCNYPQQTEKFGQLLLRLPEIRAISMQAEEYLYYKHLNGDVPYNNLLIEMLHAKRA
Oxysterols receptor LXR-beta (Homo sapiens), sequence (P55055 whole entry, looked up, the tested form may be a part): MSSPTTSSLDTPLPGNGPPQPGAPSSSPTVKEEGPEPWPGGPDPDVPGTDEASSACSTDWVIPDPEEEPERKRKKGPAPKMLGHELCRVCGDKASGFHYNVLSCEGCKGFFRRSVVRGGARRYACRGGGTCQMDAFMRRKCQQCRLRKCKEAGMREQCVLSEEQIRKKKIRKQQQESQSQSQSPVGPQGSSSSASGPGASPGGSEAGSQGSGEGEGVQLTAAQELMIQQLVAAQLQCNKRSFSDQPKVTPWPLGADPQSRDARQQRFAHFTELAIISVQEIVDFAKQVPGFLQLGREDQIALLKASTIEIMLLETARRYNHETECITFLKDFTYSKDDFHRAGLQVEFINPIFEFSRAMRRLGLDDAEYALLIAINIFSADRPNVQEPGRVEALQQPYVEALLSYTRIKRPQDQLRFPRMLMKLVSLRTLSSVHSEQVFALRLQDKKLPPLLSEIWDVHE

SMILES: CC(=O)n1c(C=Nc2ccccc2)c(O)c2ccccc21
- activation [1]: 2.33%
- activation [2]: 0.42%
- activation [3]: 5.23%
- activation [4]: 0.1%
- activation [5]: 4.63%

SMILES: Cc1cc(N2C(=O)C(=O)/C(=C(/O)c3ccc(Cl)cc3)C2c2cccc(Br)c2)no1 (configuration not stated)
- activation [1]: 28.1% (active)
- activation [2]: 18.8%
- activation [3]: 14%

SMILES: C[C@@H](NC(=O)OC(C)(C)C)c1nnc(S(=O)(=O)Cc2ccccc2)o1
- inhibition [6]: 83.4% (active)
- inhibition [7]: 36.6%

SMILES: COc1ccc2c(Cl)c(-c3nnco3)sc2c1
- activation [1]: 20.4%
- activation [2]: 13.6%
- activation [3]: 13.6%

SMILES: CNC(=S)N1N=C(c2ccccc2)CC1c1ccc(Br)cc1 (configuration not stated)
- activation [1]: 24.2% (active)
- activation [2]: 23.1% (active)
- activation [3]: 17.2%

SMILES: CC(C)c1ccc(N2CCN(C(=O)c3ccccc3NC(=O)/C=C(\C(=O)O)c3ccccc3)CC2)cc1
- inhibition [6]: 102% (active)
- inhibition [7]: 62.4% (active)

SMILES: COC(=O)c1ccccc1SC1CC(=O)N(c2cccc(C)c2)C1=O (configuration not stated)
- activation [1]: 0.78%
- activation [2]: -2.36%
- activation [3]: 10.9%

SMILES: O=C(/C=C/c1ccc(Cl)c([N+](=O)[O-])c1)c1ccc(O)cc1
- inhibition [6]: 102% (active)
- inhibition [7]: 14.6%
- inhibition [8]: 31.7% (active)
- inhibition [9]: -1.48%

SMILES: Cc1cc2oc(C(=O)Nc3c(C)n(C)n(-c4ccccc4)c3=O)c(C)c2cc1Cl
- inhibition [6]: 63.1% (active)
- inhibition [7]: 19.1%

SMILES: Cc1ccc2[nH]c(=O)c(CN(CCCN(C)C)C(=O)Nc3cccc(Cl)c3)cc2c1
- inhibition [10]: -15.6%
- inhibition [11]: 6.49%

SMILES: CCOC(=O)CSC1=C(C#N)C(c2sccc2C)CC(=O)N1 (configuration not stated)
- inhibition [10]: 63.3% (active)
- inhibition [11]: 57.3% (active)

SMILES: CN(CCO)c1ccc(/C=N/Nc2nncc3ccccc23)cc1
- inhibition [10]: 91.2% (active)
- inhibition [11]: -0.69%

SMILES: CCOC(=O)c1sc(NC(=O)c2sc(C)nc2C)nc1C
- inhibition [10]: 69.3% (active)
- inhibition [11]: 2.65%

SMILES: Cc1cccc(NC(=O)c2ccc([N+](=O)[O-])o2)c1
- inhibition [6]: 79% (active)
- inhibition [7]: 20.2%
- inhibition [12]: 98% (active)
- inhibition [13]: 11.9% (active)
- inhibition [14]: 34.5% (active)
- inhibition [15]: 21.1%
- inhibition [16]: 58.8% (active)
- inhibition [17]: 57% (active)
- inhibition [18]: -13.2%
- inhibition [19]: 7.5%
- inhibition [20]: 8.19%
- inhibition [21]: 66.8% (active)

SMILES: N/C(=N\S(=O)(=O)c1cc(C(F)(F)F)cc(C(F)(F)F)c1)c1cccs1
- activation [22]: 20.3%
- activation [23]: 29.6%
- activation [24]: 15.7%
- inhibition [25]: 25.6% (active)
- activation [26]: 23.1% (active)
